For assay [1], the target named is Peroxisome proliferator-activated receptor delta (Homo sapiens) (UniProt Q03181). Briefly: qHTS assay to identify small molecule agonists of the peroxisome proliferator-activated receptor delta (PPARd) signaling pathway (AID 743212; calls by dose curve;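 note: HEK293H cells with PPARd UAS beta-lactamase reporter GeneBLAzer system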). In short, it runs like this:
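Steps: seed PPARd-bla HEK293H cells; incubate 5 h, 37 C, 5% CO2; add compounds in DMSO; incubate, 37 C; add LiveBLAzer B/G FRET substrate; hold 2 h at room temperature; measure fluorescence.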

Assay [2] in a line: qHTS assay to identify small molecule antagonists of the peroxisome proliferator-activated receptor delta (PPARd) signaling pathway - cell viability counter screen (AID 743213). Note: nearly all actives have a fitted effect of over 50% in size. Note: potency is the fitted concentration of half-maximal effect. The procedure, abridged:
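In this counter screen, HEK293H cells carrying a UAS-beta-lactamase reporter are co-treated with test compounds and 300 nM L165041 (final) for 17 h at 37 C; cell viability is quantified by CellTiter-Glo luminescence.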

Assay [3] addresses Peroxisome proliferator-activated receptor delta (Homo sapiens) (UniProt Q03181). Description: qHTS assay to identify small molecule antagonists of the peroxisome proliferator-activated receptor delta (PPARd) signaling pathway (AID 743215; active = well fitted inhibition curve with a large enough effect in the signal ratio in the repeat runs, not every such curve was filed as active; the % refers to the signal ratio;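 note: cells stimulated with agonist L165041 at 300 nM final during compound exposure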; note: potency is the fitted concentration of half-maximal effect). The procedure, abridged: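 Agonist L165041 (300 nM final) added with compound to PPARd-bla HEK293H UAS-bla reporter cells; 17 h incubation at 37 C. Read-out: LiveBLAzer FRET substrate, 2 h at room temperature, fluorescence intensity.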

Assay [4] deals with Bile acid receptor (Homo sapiens) (UniProt Q96RI1). Description: qHTS assay to identify small molecule antagonists of the farnesoid-X-receptor (FXR) signaling pathway (AID 743217; active = well fitted inhibition curve with a large enough effect in the signal ratio in the repeat runs, not every such curve was filed as active; the % refers to the signal ratio). The procedure, abridged:
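Antagonist mode: chenodeoxycholic acid at 50 uM final stimulates a UAS-driven beta-lactamase reporter in HEK 293T FXR-bla cells during 16 h, 37C compound exposure. Read-out is FRET substrate fluorescence after 2 h at room temperature.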

Assay [5] can be described thus: qHTS assay to identify small molecule agonists of the farnesoid-X-receptor (FXR) signaling pathway - cell viability counter screen (AID 743218). Note: nearly all actives have a fitted effect of over 45% in size. Note: potency is the fitted concentration of half-maximal effect. The procedure, abridged: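 Viability counter screen in the same wells: CellTiter-Glo luminescence, 30 min room-temperature incubation, measured after the beta-lactamase read. Cells were GeneBLAzer FXR-UAS-bla HEK 293T, compound-treated 16 h at 37C.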

Assay [6] addresses Bile acid receptor (Homo sapiens) (UniProt Q96RI1). Description: qHTS assay to identify small molecule agonists of the farnesoid-X-receptor (FXR) signaling pathway (AID 743220; active = well fitted activation curve with a large enough effect in the signal ratio in the repeat runs, not every such curve was filed as active; the % refers to the signal ratio). In short, it runs like this:
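FXR-UAS-bla HEK 293T cells carrying a UAS-driven beta-lactamase reporter were plated for 5 h at 37C/5% CO2, then exposed to DMSO-dissolved Tox21 10K compounds for 16 h at 37C. A LiveBLAzer B/G FRET substrate was loaded for 2 h at room temperature before fluorescence reading.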

Assay [7] is described as follows: qHTS assay to identify small molecule antagonists of the farnesoid-X-receptor (FXR) signaling pathway - cell viability counter screen (AID 743221; active = well fitted cell-killing curve with a large enough effect in the repeat runs, not every such curve was filed as active; note: nearly all actives have a fitted effect of over 50% in size; note: potency is the fitted concentration of half-maximal effect). In short, it runs like this: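 Luminescence from CellTiter-Glo measures cytotoxicity in GeneBLAzer FXR-UAS-bla HEK 293T cells. Cells were exposed to compounds with 50 uM chenodeoxycholic acid (final) for 16 h at 37 C, in wells also used for the reporter readout.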

Assay [8] addresses Vitamin D3 receptor (Homo sapiens) (UniProt P11473). Description: qHTS assay to identify small molecule agonists of the vitamin D receptor (VDR) signaling pathway (AID 743222; calls by dose curve). The procedure, abridged:
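Agonist mode, beta-lactamase reporter: fluorescence from LiveBLAzer B/G FRET substrate (2 h, room temperature) read after 16 h compound treatment at 37 C of VDR-bla cells, which were pre-incubated 4 h after seeding.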

Assay [9] can be described thus: qHTS assay to identify small molecule agonists of the peroxisome proliferator-activated receptor delta (PPARd) signaling pathway - cell viability counter screen (AID 743211). Note: nearly all actives have a fitted effect of over 55% in size. Note: potency is the fitted concentration of half-maximal effect. The procedure, abridged: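 HEK293H PPARd-bla, 3000 cells/well; 5 h preincubation 37C/5% CO2; cpd in DMSO, 17 h 37C; B/G FRET substrate 2 h RT; CellTiter-Glo 30 min RT, luminescence.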
For assay [10], the target named is Vitamin D3 receptor (Homo sapiens) (UniProt P11473). Description: qHTS assay to identify small molecule antagonists of the vitamin D receptor (VDR) signaling pathway (AID 743223; active = well fitted inhibition curve with a large enough effect in the signal ratio in the repeat runs, not every such curve was filed as active; the % refers to the signal ratio). The procedure, abridged: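 Antagonist mode uses 1alpha,25-dihydroxyvitamin D3 at 3 nM final as stimulus. VDR-bla cells receive compounds in DMSO, incubate 16 h at 37C, then a beta-lactamase FRET substrate for 2 h at room temperature before fluorescence measurement.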
Chain of Vitamin D3 receptor (Homo sapiens) (P11473 whole entry, looked up): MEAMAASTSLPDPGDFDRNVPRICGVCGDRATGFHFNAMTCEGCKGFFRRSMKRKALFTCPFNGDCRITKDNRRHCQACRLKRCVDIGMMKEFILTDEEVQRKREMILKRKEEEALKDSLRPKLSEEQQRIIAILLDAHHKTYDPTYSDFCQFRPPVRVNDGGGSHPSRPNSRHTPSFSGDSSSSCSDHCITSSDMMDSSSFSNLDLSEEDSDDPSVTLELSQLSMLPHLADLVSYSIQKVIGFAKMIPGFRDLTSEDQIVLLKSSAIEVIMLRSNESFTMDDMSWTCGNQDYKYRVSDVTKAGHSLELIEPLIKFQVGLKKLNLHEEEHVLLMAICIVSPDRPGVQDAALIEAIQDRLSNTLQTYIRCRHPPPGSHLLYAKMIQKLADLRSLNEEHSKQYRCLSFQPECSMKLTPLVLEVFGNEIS

Structures are written as SMILES. Inconclusive results are not listed. Unmarked numbers belong to inactive results. The source made the active and inactive calls. Unless noted, calls come from the whole dose curve; as a rule, active = well fitted curve in the direction sought with a large enough effect in the repeat runs; inconclusive = weak or mixed curves; inactive = no such curve, though single readings can be large; an effect the other way counts as inactive or inconclusive.

Chain of Bile acid receptor (Homo sapiens) (Q96RI1 whole entry, looked up): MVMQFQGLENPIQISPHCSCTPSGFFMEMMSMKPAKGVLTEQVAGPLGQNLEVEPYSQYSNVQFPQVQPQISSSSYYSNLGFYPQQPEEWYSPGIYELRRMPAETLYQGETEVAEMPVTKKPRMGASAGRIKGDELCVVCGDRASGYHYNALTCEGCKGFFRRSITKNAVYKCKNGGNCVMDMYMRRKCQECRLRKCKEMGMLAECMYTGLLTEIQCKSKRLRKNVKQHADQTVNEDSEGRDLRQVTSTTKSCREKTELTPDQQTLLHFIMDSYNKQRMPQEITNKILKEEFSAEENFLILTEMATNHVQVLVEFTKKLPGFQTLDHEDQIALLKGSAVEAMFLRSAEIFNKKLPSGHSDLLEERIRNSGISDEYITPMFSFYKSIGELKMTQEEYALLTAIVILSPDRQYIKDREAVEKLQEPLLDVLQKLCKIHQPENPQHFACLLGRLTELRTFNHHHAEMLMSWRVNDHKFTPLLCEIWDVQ
Chain of Peroxisome proliferator-activated receptor delta (Homo sapiens) (Q03181 whole entry, looked up): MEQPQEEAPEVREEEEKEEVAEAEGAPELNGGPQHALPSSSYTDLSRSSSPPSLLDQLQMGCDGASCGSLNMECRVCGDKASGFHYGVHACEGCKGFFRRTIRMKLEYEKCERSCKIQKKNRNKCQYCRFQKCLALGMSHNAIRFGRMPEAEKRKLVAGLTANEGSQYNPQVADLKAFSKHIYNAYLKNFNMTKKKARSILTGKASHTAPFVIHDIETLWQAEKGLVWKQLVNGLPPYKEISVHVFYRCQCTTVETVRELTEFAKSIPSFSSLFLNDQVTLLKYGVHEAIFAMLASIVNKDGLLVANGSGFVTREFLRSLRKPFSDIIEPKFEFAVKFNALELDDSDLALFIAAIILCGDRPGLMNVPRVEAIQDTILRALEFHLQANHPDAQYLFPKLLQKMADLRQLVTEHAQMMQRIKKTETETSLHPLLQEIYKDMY

In the case of `COc1cc(NS(=O)(=O)c2ccc(N)cc2)nc(C)n1`, the molecule was classed as inactive in [1], in [4] and in assay [8]. The Potency result in assay [2], in [3], in [5], in assay [6] and in [7] was “inactive” throughout.

Consider `CCCCCCC(O)CCOC(C)=O` (stereo not given), for which the outcome in assay [1], in assay [4] and in assay [8] was inactive. Moreover, the Potency result in [2], in assay [3], in assay [5], in [6] and in assay [7] was “inactive” in each case.

For the molecule `CCOC(=O)N1CCC(Nc2ccc(Cl)cc2N)CC1`, the Potency entry in assay [9], in assay [2], in assay [5] and in [7] was “inactive” in each case. In assay [10], the molecule was called inactive.

Turning to `CC(CN(CCN(CC(C)OCCO)CC(C)OCCO)CC(C)OCCO)OCCO` (stereo not given), the Potency result in assay [9], in [3] and in assay [5] was “inactive” each time. The result in [8] and in assay [10] was inactive.

Regarding `O=C(/C=C/c1ccc([N+](=O)[O-])cc1)c1ccccc1`, the result in [1] and in [8] was inactive. Also, the Potency entry in [3], in assay [5] and in assay [7] was “inactive” in each case.

Take `CCN(CC)c1ccc(C(=C2C=CC(=[N+](CC)CC)C=C2)c2ccc(S(=O)(=O)O)cc2S(=O)(=O)[O-])cc1`: the molecule was called inactive in assay [1] and in assay [10]. In assay [2], the Potency was 27.5 µM (active). Besides, the Potency result in assay [3] and in assay [7] was “inactive” throughout.

Consider `CC(C)(C)NCC(O)COc1cccc2c1C[C@H](O)[C@H](O)C2` (stereo not given in full), for which the Potency entry in assay [9], in [5] and in assay [7] was “inactive” in each case.

As for `CC(C)(O)CCc1ccccc1`, the Potency entry in assay [2], in [3], in assay [5], in assay [6] and in [7] was “inactive” each time. The call in [4] and in [8] was inactive.

Regarding `CC[C@H]1OC(=O)[C@H](C)[C@@H](O[C@H]2C[C@@](C)(OC)[C@@H](O)[C@H](C)O2)[C@H](C)[C@@H](O[C@@H]2O[C@H](C)C[C@H](N(C)C)[C@H]2O)[C@](C)(O)C[C@@H](C)CN(C)[C@H](C)[C@@H](O)[C@]1(C)O`, the Potency result in [7] was “inactive”. Further, in assay [8], the outcome was inactive.

With `CCOC(=O)c1c(N)sc2c1CCN(Cc1ccccc1)C2`, the Potency entry in assay [2], in [5] and in assay [7] was “inactive” in each case. In addition, in [10], the call was inactive.

In the case of `C[C@@H]1[C@H](O)[C@@H](C)/C=C/C=C\C=C\C=C\C=C\C=C\C=C\[C@H](O[C@@H]2O[C@H](C)[C@@H](O)[C@H](N)[C@@H]2O)C[C@@H]2O[C@](O)(C[C@@H](O)C[C@@H](O)[C@H](O)CC[C@@H](O)C[C@@H](O)CC(=O)O[C@H]1C)C[C@H](O)[C@H]2C(=O)O` (stereo in doubt), the Potency entry in assay [5] and in assay [7] was “inactive” each time.

For the molecule `CCN(Cc1cccc(S(=O)(=O)O)c1)c1ccc(C(=C2C=CC(=[N+](CC)Cc3cccc(S(=O)(=O)O)c3)C=C2)c2ccccc2S(=O)(=O)[O-])cc1`, the molecule was classed as inactive in assay [1], in [4] and in assay [8]. Also, the Potency result in assay [2], in [3], in [5] and in [6] was “inactive” in each case. The Potency in assay [7] is 13.9 µM (active).

Consider `O=[N+]([O-])C1(Br)COCOC1`, for which the Potency entry in assay [5], in [6] and in assay [7] was “inactive” in each case. Moreover, the molecule was classed as inactive in [8].

For the molecule `CCCCCCCCCCCSCC(=O)O`, the Potency in assay [9] was 15.5 µM (active). For the same molecule, in assay [7], the Potency entry was “inactive”.

Turning to `CC(C)N=C=NC(C)C`, the Potency result in assay [9], in [2] and in assay [7] was “inactive” in each case. In addition, the call in assay [10] was inactive.

Regarding `CCCCCCCCCCCCCC(=O)OCC(O)CO` (stereo not given), the molecule was called inactive in assay [1], in assay [4] and in assay [8]. Also, the Potency result in assay [2], in assay [3], in assay [5] and in assay [7] was “inactive” throughout.

For `Cc1ccc2c(c1)CCCN2`, the Potency result in [9], in [3] and in assay [7] was “inactive” in each case.

As to `CCO[Si](C)(CCCOCC1CO1)OCC` (stereo not given), the outcome in assay [1] and in assay [10] was inactive. Also, the Potency result in assay [2], in assay [3], in assay [5] and in [7] was “inactive” in each case.

With `Cc1c(C2(c3cc(Br)c(O)c(Br)c3C)OS(=O)(=O)c3ccccc32)cc(Br)c(O)c1Br`, the Potency result in assay [2] and in assay [6] was “inactive” throughout. In assay [4], the molecule was called inactive. The Potency in [5] and in assay [7] was 16.9 µM (active) in each case.

Consider `CCCCCCCC(=O)Oc1c(Br)cc(C#N)cc1Br`, for which the Potency entry in assay [9], in [6] and in [7] was “inactive” in each case. Besides, the result in [8] and in [10] was inactive.

Regarding `CCCCCCCCCCCC(=O)OCC(O)CO` (stereo not given), the Potency result in assay [5] and in assay [7] was “inactive” throughout.

With `Cc1ccc(N(CC2=NCCN2)c2cccc(O)c2)cc1`, the Potency entry in assay [2], in assay [3], in assay [5], in assay [6] and in [7] was “inactive” each time. Besides, in assay [8], the molecule was called inactive.

With `CCNc1nc(N)nc(Cl)n1`, the Potency entry in assay [9], in assay [3], in assay [5] and in assay [7] was “inactive” each time. For the same molecule, the result in [8] was inactive.

As for `CCCCC(CC)COS(=O)(=O)O` (stereo not given), the outcome in assay [1], in assay [4] and in [8] was inactive. The Potency result in assay [2], in assay [3], in [5] and in [7] was “inactive” in each case.

Turning to `COc1cc(NCc2ccc3nc(N)nc(N)c3c2C)cc(OC)c1OC`, the molecule was classed as inactive in assay [1] and in assay [8]. Also, the Potency result in [3] and in assay [6] was “inactive” in each case.

Take `CCN(CC)CCOc1ccccc1C(=O)CCc1ccccc1`: the Potency entry in [3] and in [6] was “inactive” each time. Further, the molecule was called inactive in assay [4], in assay [8] and in [10]. Also, in assay [5], the Potency is 11.9 µM (active).

Regarding `SCCc1cnccn1`, the Potency entry in assay [2], in assay [5] and in assay [7] was “inactive” throughout.

Regarding `CCCCCc1ccco1`, the call in [1] and in assay [8] was inactive. Further, the Potency entry in assay [2], in assay [3], in assay [5], in assay [6] and in [7] was “inactive” in each case.

For `COc1ccc(/C=C/C(=O)c2ccc(OC)cc2OC)cc1`, the Potency entry in assay [9], in [5], in assay [6] and in [7] was “inactive” each time. Further, the Potency in assay [3] was 11.9 µM (active). Moreover, the call in assay [8] was inactive.

Regarding `CC(C)(C)CCCCCCOC(=O)c1ccccc1C(=O)OCCCCCCC(C)(C)C`, the Potency result in assay [9], in assay [3], in assay [5], in assay [6] and in assay [7] was “inactive” in each case. The outcome in assay [4] and in [8] was inactive.

`c1ccc2sc(SSc3nc4ccccc4s3)nc2c1`: the molecule was classed as inactive in assay [1], in assay [4], in [8] and in assay [10]. For the same molecule, the Potency entry in [2], in [3], in [5], in assay [6] and in assay [7] was “inactive” in each case.

Source of the values: PubChem BioAssay (Tox21).
